# According to ChEMBL document CHEMBL3988442, “University of Dundee, Small-Polar-MMV Screening Library” (2021):
# Hit rate of the full screen: of about 48,000 compounds, about 13,000 (27%) showed an effect of 50% or more. The list shows a part of the results.
# Tested on: Wolbachia pipientis
# Test: Anti-Wolbachia Cell-Based Screen
# Assay type: functional
# Design: scale not given: in the data most compounds retested in dose-response had high values
# Conditions: 5 µM
row,Structure (SMILES),Percent Effect [%]
1,O=c1ccc(-n2ccnc2)nn1CCNS(=O)(=O)c1ccc(Br)cc1,-0.5803
2,CO[C@H]1CN(C(=O)c2ccc(-c3cc[nH]n3)cc2)CC[C@H]1N,5.265
3,CCOc1ccccc1NC(=O)Nc1cc(N2CCCC2)ncn1,-20.57
4,Cc1ccc(CN(C)C(=O)CN2CCCC2Cn2cncn2)cc1 (stereo not given),-14.18
5,CCN(Cc1noc(CC(C)C)n1)Cc1ccccc1Cl,16.12
6,COc1ccc(F)c(CN2CCCC3(CCN(S(C)(=O)=O)C3)C2)c1 (stereo not given),-4.467
7,OCC1(CCOc2ccccc2)CCCN(c2ccc(Cl)cn2)C1 (stereo not given),19.44
8,Cc1nc(CNC(C)c2cccc(N3CCCC3=O)c2)cs1.Cl (stereo not given),-6.766
9,CN1CCN(C(=O)c2cn(-c3ccc(C(F)(F)F)cn3)nn2)CC1,-7.593
10,COc1ccc(CCNc2cc(-c3nc(C)no3)ccn2)cc1OC,-4.716
11,COc1ccc(CN(Cc2nc(C)no2)C2CCCCC2)cc1OC,113.8
12,Cc1cc(Nc2ccc(F)cn2)cc(C2CCN(Cc3ncc[nH]3)C2)n1 (stereo not given),87.11
13,Cc1ccc(C(=O)NCCCNS(C)(=O)=O)c(=O)[nH]1,10.14
14,CC(C)(C)n1cc(CNC2CCN(C(=O)c3ccncc3)CC2)cn1,-2.234
15,O=C(O)C(F)(F)F.O=C(O)C(F)(F)F.O=C(O)C(F)(F)F.c1cnc(NCc2noc3c2CN(CCN2CCCC2)CC3)nc1,-9.81
16,CCCn1nc(C(=O)N(C)Cc2cnn(C)c2)ccc1=O,125
17,Cn1c(=O)n(C)c2nc(Br)c(CC(=O)c3ccccc3)n2c1=O,113.8
18,CCCC(=O)N(CC)C(c1cccnc1)c1ccc2c(c1)CCO2 (stereo not given),-14.24
19,COC(=O)C1CCN(C(=O)Nc2cc(-n3cccc3)ccc2F)CC1,-12.66
20,CC(=O)N(Cc1noc(C)n1)C1CCN(Cc2ncc(C(C)C)o2)C1 (stereo not given),142.1
21,Cc1cccc(N2CCCC2c2nc(C)ncc2CN(C)C)n1 (stereo not given),143.5
22,CN1CCN(CCCNC(=O)C2CCCCC2)CC1,-13.83
23,Cc1nccn1C1CCCN(C(=O)c2cccc(OCC(N)=O)c2)C1 (stereo not given),92.13
24,Cc1cc(C)n(CC2CCCN2CCc2ccncc2)n1 (stereo not given),-8.858
25,CCN1C[C@H]2C3(CCN(C(C)=O)CC3)CC[C@@]2(C(=O)N(C)C)C1.O=C(O)C(F)(F)F,6.202
